Laboratory results taken from PubChem BioAssay AID743446 (Broad Institute, 2014).
Entries with a potency or affinity are not part of this list. Values without a mark were called inactive. No rule for the calls is given here.

Experiment: viability loss in HEK293 cells – cell-based, plate reader, cherry-picked samples, cytotoxicity control, dose response (AID 743446)
Settings: active compounds read low; at 26 µM unless noted

Row | Structure (SMILES) | max activity
1 | C[C@H](CO)N1C[C@H](C)[C@H](CN(C)C(=O)Nc2ccccc2)OCCCC[C@H](C)Oc2ccc(NC(=O)NC3CCCCC3)cc2C1=O | 6.41%
2 | CC[C@H](CO)Oc1cc(NCc2ccc(Cl)c(Cl)c2)c2ncn(C(C)C)c2c1 | 27.3% [at 0.05 µM]
3 | Cc1cc(C(=O)CN2C(=O)c3ccccc3S2(=O)=O)c(C)n1C(C)C | -20.6% [at 3 µM]
4 | C[C@@H]1CN([C@@H](C)CO)C(=O)c2cccc(NC(=O)Nc3ccc(C(F)(F)F)cc3)c2O[C@H]1CN(C)C(=O)Nc1cccc2ccccc12 | 14.8% [at 6 µM]
5 | COc1ccc(/C=C/C(=O)Nc2ccccc2C(=O)O)cc1OC | 13.2% [at 1.6 µM]
6 | O=C(C[C@H]1CC[C@H](NS(=O)(=O)c2cccc(F)c2)[C@@H](CO)O1)N1CCCCC1 | 20.1% [at 0.05 µM]
7 | CCc1ccc2ncc(S(=O)(=O)c3ccc(C)c(C)c3)c(N3CCCC3)c2c1 | 19.3% [at 0.38 µM]
8 | CCCc1ccc(-c2ccc(F)c(N)c2)nc1 | -20.7% [at 12 µM]
9 | Cc1ccc(NC(=O)c2ncn(CC(=O)NCc3ccc4[nH]ccc4c3)n2)cc1C | 8.88%
10 | COc1ccc2oc(-c3ccccc3)cc(=O)c2c1 | -14.7% [at 12 µM]
11 | O=C(Nc1cccc(C(=O)O)c1)Nc1ccccc1Cl | -26.9% [at 6 µM]
12 | O=C(Nc1ccc(Cl)c(S(=O)(=O)N2CCOCC2)c1)c1ccc2c(c1)OCCO2 | -8.36% [at 3 µM]
13 | COc1ccc2c3c([nH]c2c1)[C@H](CO)N(C(C)=O)CC31CCN(C(=O)CN2CCOCC2)CC1 | 11.8% [at 0.38 µM]
14 | Cc1csc(NC(=O)c2cnc3ccccc3n2)n1 | 87.3%
15 | CC1CN(C(=O)c2cccc(S(=O)(=O)Nc3cc(Cl)ccc3Cl)c2)CC(C)O1 (configuration not stated) | 5.34%
16 | CCOC(=O)c1sc(NC(=O)Nc2ccccc2F)nc1C | -21.8% [at 0.05 µM]
17 | COc1cccc(-c2cc(C(=O)N3CCCCCC3)no2)c1 | -9.64% [at 12 µM]
18 | COc1ccc(Cl)cc1C(=O)Nc1nc2ccccc2[nH]1 | 69.4% [at 0.195 µM]
19 | CC(C)(C)NC(=O)c1cccc(NC(=O)c2ccc3c(c2)C(=O)N(C(C)(C)C)C3=O)c1 | 27.3% [at 0.195 µM]
20 | COc1ccc(C(=O)Nc2ccc3ncccc3c2)cc1 | -20.3%
21 | COc1ccc(N(CC(=O)NCc2cccs2)S(=O)(=O)c2ccc(C(C)=O)cc2)cc1 | -10.6% [at 3 µM]
22 | Cc1ccc(C(=O)n2nc(-n3cccc3)c3c(C)cc(C)nc32)cc1 | -22.4% [at 6 µM]
23 | O=C(c1cc(-c2ccccc2Cl)on1)N1CCCC1 | 27.2%
24 | Cc1ccc2nc(-c3ccc(N)cc3)sc2c1 | 21.7% [at 3 µM]
25 | CC(C)(C)n1ncc2c(=O)n(CC(=O)OCc3ccccc3)cnc21 | -10.3% [at 0.38 µM]
26 | Cc1ccoc1C(=O)Nc1ccc2ccccc2c1 | -16.8% [at 0.1 µM]
27 | c1ccc(COc2cccc(-c3cc4nc(NCCCn5ccnc5)ccn4n3)c2)cc1 | 48.7% [at 0.195 µM]
